Data as given in PubChem BioAssay (NCI).
This is part of a sample that, as a whole, favours compounds with a hit. Of some 83,000 tested, about 20% had one in any assay.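 Single-concentration screen, 48 h exposure, 96-well plates. Endpoint: percent growth. Below 10 = active.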 A number with no mark means an inactive call. The source made the active and inactive calls.

The compounds below were run on A549/ATCC NSCLC (assay: NCI-60 one-dose screen, 48 h (100 = growth as untreated, 0 = no growth, -100 = all killed)). Settings: 10 µM unless noted.

Structure (SMILES) | growth
CCCCCSB(SCCCCC)c1ccccc1 | 92.4%
c1ccc(CNc2ccc3nc(CCC4CCCCC4)[nH]c3c2)cc1 | 72.5%
S=c1ssnc1-c1cccs1 | 117%
O=C(/C=C/c1ccc(Br)cc1)c1ccc(-n2cc(CN3CCN(c4cc5c(cc4F)c(=O)c(C(=O)O)cn5C4CC4)CC3)nn2)cc1 | 87.3%
COc1ccc(Cc2cnc(NC(=O)c3sc4ccccc4c3Cl)s2)cc1 | 24.4%
N#C/C(=C\c1ccc(Cl)cc1Cl)C(=O)Nc1ncc(Cc2ccc(Cl)c(Cl)c2)s1 | 89.3%
N#Cc1c(-c2cccc([N+](=O)[O-])c2)cc(-c2ccc(Nc3nc(Nc4ccc(F)cc4)nc(Nc4ccc(F)cc4)n3)cc2)nc1N | 86%
O=C(CCCCCCN1CC(=O)N2[C@@H](c3ccc(Cl)cc3)c3[nH]c4ccccc4c3C[C@H]2C1=O)NO | 93.6%
CCCCCCCCn1ccc2cc(NC(=O)Cn3cc(CN4CCC(C)CC4)nn3)ccc21 | 21.1%
CCCC(O)Cn1ncc(C(=O)OCC)c1NC(=O)NCc1cccc(F)c1 (stereo not given) | 88.4%
COc1cc2c3c(c1O)-c1ccccc1[C@@H]1OC(=O)N(CC2)[C@H]31 | 97%
C/C(=C(/c1ccc(Cl)cc1)c1ccc(OCCCN(C)C)cc1)c1ccc(Cl)cc1 | 68.1%
Cc1cc(C(=O)Nc2cc(Nc3ncccc3-c3ncnc4nc[nH]c34)ccc2F)cc(C(F)(F)F)c1 | 55.7%
CCOC(=O)NN1CC(O)=C(c2nc(-c3ccc(Br)cc3)cs2)C1=N | 88.1%
O=C1C(Cl)=C(NCCN2CCOCC2)C(=O)c2ncccc21 | -54.3% (active)
O=C(Nc1ccc(F)cc1)Nc1ccccc1CNc1nc(Nc2ccc(OCCN3CCCC3)cc2)ncc1Cl | 38.2%
C[C@H]1[C@H](C)CC[C@]2(C(=O)O)CC[C@]3(C)C(=CC[C@@H]4[C@@]5(C)C[C@@H](Cc6cn([C@@H]7O[C@H](CO)[C@@H](O)[C@H](O)[C@H]7O)nn6)[C@H](O)C(C)(C)[C@@H]5CC[C@]43C)[C@H]12 | 89%
COC(=O)c1ccc2c(c1)c1c(C)c3ccncc3c(C)c1n2C | 7.22% (active)
COc1cc(C(=O)c2c(-c3ccccc3)oc3c(OC)cccc23)cc(OC)c1O | 20.2%
C=C1C(=O)O[C@H]2[C@H]1CC/C(CNC(=O)c1cc3ccccc3[nH]1)=C\CC[C@@]1(C)O[C@@H]21 | 9.2% (active)

Structure (SMILES) | growth
O=P(O)(O)OCC1OC(n2cnc3c(NCc4ccccc4)ncnc32)C(O)C1O (stereo not given) | 55.1%
CCN(CC)CCCNCc1cc(-c2ccccc2)nc2cc(Cl)ccc12 | 57.4%
COc1cc2nc(Nc3cccc(F)c3)nc(Nc3cc(C)[nH]n3)c2cc1OC | -55% [20 µM] (active)
CCC/C(=N\NC(N)=O)C(OC)OC | 93.6%
O=C1c2cc3c(cc2-c2c1c1ccc(Cl)cc1c(=O)n2C[C@H](O)CO)OCO3 | -18.6% (active)
CCSC1=CC(=O)c2ccccc2C1=O | 93.2%
COc1cc(-c2nc3occn3c2-c2ccnc(NCCCNS(=O)(=O)c3ccccc3)n2)ccc1F | 38%
COC1=CC(c2ccc[nH]2)=N/C1=C\c1[nH]c(C)c(CC(=O)OCc2ccccc2)c1C | 5.03% (active)
O=C(CSc1nnc2sc(Nc3cccc(Cl)c3)nn12)c1ccc(F)cc1 | 87.1%
COc1ccc(C2=Nc3c(N)ncnc3NC(c3cccc(Nc4ccnc5cc(C(F)(F)F)ccc45)c3)C2)cc1 (stereo not given) | 59.8%
Nc1c(C(=O)Nc2cccc3ncccc23)sc2nc3c(cc12)C(=O)CCC3 | 49.6%
C#CCn1cnc2c(Nc3cccc(NC(=O)CCl)c3)ncnc21 | 44.8%
COc1cc2oc(-c3cccc(NC(=O)c4ccc5c(c4)OCO5)c3)cc(=O)c2c(OC)c1OC | 51.3%
CCOC(=O)CSc1nc2sc3c(c2c(=O)n1-c1ccc([N+](=O)[O-])cc1)CCCCC3 | 66.1%
Cn1cc(-c2nn3cc(-c4ccccc4)nc3s2)c2ccccc21 | 66.1%
C=C1C(=O)O[C@H]2[C@H]1CC/C(COC(=O)NCCCCCCCCNC(=O)OC/C1=C/CC[C@@]3(C)O[C@H]3[C@H]3OC(=O)C(=C)[C@@H]3CC1)=C\CC[C@@]1(C)O[C@@H]21 | 2.89% (active)
Oc1c(I)cc(-c2nc3ccccc3s2)cc1CN(Cc1ccccn1)Cc1ccccn1 | 4.74% (active)
Cc1ncc(C(=O)Nc2ccc(CN3CCN(C)CC3)c(C(F)(F)F)c2)cc1C#Cc1cnc(N)c2ccncc12 | -40.4% (active)
O=C1/C(=C/c2ccc(C(F)(F)F)cc2)COc2ccc(O)c(O)c21 | 54.2%
O=C1N[C@@H]2[C@@H](O)[C@@H](O)[C@H](O)C[C@H]2c2cc3c(c(O)c21)OCCO3 | -14.3% (active)
